# Measured values: PubChem BioAssay (NCI)
# About 83,000 compounds went through this panel and 20% of them were active in at least one assay; those are over-represented in the sample as a whole.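 Activity criterion: percent growth below 10, measured after cells in 96-well plates were exposed to a single compound concentration for 48 hours.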 A number with no mark means an inactive call. Calls of active or inactive are those of the source.
# Test system: RXF 393 renal
# Test: NCI-60 one-dose screen, 48 h (100 = growth as untreated, 0 = no growth, -100 = all killed)
# Details: 10 µM unless noted
row,Structure (SMILES),growth
1,O=C(O)COc1ccc([N+](=O)[O-])cc1Cl,108%
2,C=C[C@]1(C)C=C2C(=O)[C@@]3(O)OC[C@@]4(CCCC(C)(C)C43O)C2(O)C(O)C1 (stereo partly drawn),21.4%
3,COC(=O)C(C(=O)OC)C(Br)C(Br)C(Br)c1ccccc1 (stereo not drawn),57.5%
4,C=CCNCCC#N,109%
5,O=C1C=C(OCC=C(C(F)(F)F)C(F)(F)F)c2ccccc2C1=O,-82.5% (active)
6,N#CCc1ncc(-c2ccc(C(F)(F)F)cc2)c(NC2CCCCCC2)n1,36.4% [100 µM]
7,C[C@]12CC[C@H]3[C@@H](CC[C@H]4C[C@@H](O)CC[C@@]43C)[C@@H]1CC(=O)C2,118%
8,COC(=O)c1cc(=O)nc(N/N=C/c2ccccc2O)s1,99.7%
9,[N-]=[N+]=Nc1ncc(-c2ccc(C(F)(F)F)cc2)c(NC2CCCCCC2)n1,43.5% [100 µM]
10,NC(CSC(c1ccccc1)(c1ccccc1)c1ccccc1)C(=O)NCC(=O)O (stereo not drawn),22.6%
11,COc1cc(-c2nc(/C=C3/C(=O)Nc4ccccc43)c3ccccn23)cc(OC)c1OC,76.2%
12,COc1cc2cn3c4ccc(O)cc4[nH]c(=O)c3c2cc1OC,26.8%
13,CCCCCCCCCCCCCCCCNC(=O)Nc1ccc(C)c(NC(=O)NCCCCCCCCCCCCCCCC)c1,108%
14,CN1NC(c2ccccc2)NN(C)C1=O,107%
15,COc1cc2c(c3c1c(=O)c1cccc(F)c1n3C)C=CC(C)(C)O2,88.8%
16,NCCCOc1cc2ccccc2cc1C(=O)Nc1ccc(Cl)cc1OC(=O)c1cc2ccccc2cc1OCCCN,-86.4% (active)
17,O=C(/C=C/c1ccc(Cl)cc1)c1ccc(Cl)cc1,96%
18,CC(=O)O.[In],106%
19,COC(=O)[C@H](Cc1cn(C)cn1)NC(=O)[C@H](CC(=O)OCc1ccccc1)NC(=O)Nc1cc(C(F)(F)F)cc(C(F)(F)F)c1,-81.8% [100 µM] (active)

row,Structure (SMILES),growth
1,COc1cc([C@@H]2c3cc4c(cc3[C@H](O)[C@H]3COC[C@@H]23)OCO4)cc(OC)c1OC,83.1%
2,COc1ccc(/C=C2\CCCC3=C2N=C2SC=NN2C3c2ccc(OC)c(OC)c2)cc1OC (stereo not drawn),50.4%
3,CC(=O)CC(=O)OC/C=C(/C)CCC=C(C)C,98%
4,CC(=O)Nc1ccc(S(=O)(=O)Cl)cc1,96.2%
5,C=C(C)C(C(=O)OCC)(C(=O)OCC)C(C)C,112%
6,CSCc1ncc(-c2ccc(C(F)(F)F)cc2)c(NC2CCCCCC2)n1,75.4% [25 µM]
7,CCn1cnc(C[C@H](NC(=O)[C@@H](NC(=O)Nc2cc(C(F)(F)F)cc(C(F)(F)F)c2)C(C)C)C(=O)OC)c1,-86.2% [100 µM] (active)
8,O=Nc1ccc(O)c2ccccc12,10.9%
9,COC(=O)c1c[n+]([O-])ccc1OC,108%
10,CC#Cc1nc(Nc2cc(C)[nH]n2)c2ccccc2n1,-51% [100 µM] (active)
11,CC(Br)c1nc2ccccc2cc1C(N)=O (stereo not drawn),109%
12,COC(=O)[C@H](Cc1cn(C)cn1)NC(=O)[C@@H](NC(=O)Nc1cc(C(F)(F)F)cc(C(F)(F)F)c1)C(C)(C)C,-87.4% [100 µM] (active)
13,CCCCCCC(C(=O)OCC)(C(=O)OCC)C1CCCCCC1,104%
14,CCCCCCCCCCCCCCCCCCOP(=O)(O)O,114%
15,CCC(C)CC(N)O (stereo not drawn),91.8%
16,CN(C)CCOC(=O)C(C)(C)C,102%
17,CNc1ccc(Nc2ccc(S(=O)(=O)O)cc2)c2c1C(=O)c1ccccc1C2=O,104%
18,Cn1c2ccccc2c2ccccc21,111%
19,NCCCOc1cc(Cl)ccc1NC(=O)c1cc2ccccc2cc1OCCCN,-5.16% (active)
